Assay [1] is described as follows: qHTS assay to identify small molecule agonists of the androgen receptor (AR) signaling pathway in the presence of an antagonist - cell viability counter screen (AID 1259379).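 Also: MDA-kb2 human breast cancer cells carrying an MMTV luciferase reporter; series mostly up to about 92 µM; nearly all actives have a fitted effect of over 25% in size.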 The gist of the method: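 A CellTiter-Fluor read-out measured viability of MDA-kb2 reporter cells (MMTV promoter with AR and GR response elements). Treatment: nilutamide 3.0uM final with compounds at 15 concentrations, 16 hr, 37C, 0% CO2.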

Assay [2] can be described thus: qHTS assay to identify small molecule agonists of the estrogen receptor beta (ER-beta) signaling pathway - cell viability counter screen (AID 1259380). Also: nearly all actives have a fitted effect of over 30% in size. Also: potency is read from the fitted curve at half-maximal effect. An outline of the steps:
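Cells used were ER-beta-UAS-bla HEK293T in medium with 2% charcoal-stripped FBS. They were treated for 16 hr at 37C. Viability came from CellTiter-Glo luminescence.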
In general terms: Quantitative high-throughput screening tests each substance at several concentrations.

Assay [3] is described as follows: qHTS assay to identify small molecule antagonists of the estrogen receptor beta (ER-beta) signaling pathway - cell viability counter screen (AID 1259382). Also: series mostly up to about 92 µM; nearly all actives have a fitted effect of over 55% in size. The gist of the method:
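Agonist-stimulated (1nM E2) ER-beta-UAS-bla HEK293T cells are incubated with library compounds for 16 hr at 37C. Cell viability is then assessed in the reporter-assay wells by adding CellTiter-Glo and reading luminescence after 30 min.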

Assay [4] concerns the target Estrogen receptor (Homo sapiens) (UniProt P03372). Briefly: qHTS assay to identify small molecule agonists of the estrogen receptor alpha (ER-alpha) signaling pathway in the presence of an antagonist (AID 1259383; calls by dose curve; also: top concentration of the series differs between compounds; nearly all actives have a fitted effect of over 15% in size). An outline of the steps:
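Using VM7Luc4E2 cells seeded 24hr before treatment, antagonist ICI-182,780 (10.0nM final) was added, followed by compounds at 15 concentrations. Plates incubated 22hr; ONE-Glo luminescence quantified reporter activity.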

Assay [5] is described as follows: qHTS assay to identify small molecule agonists or antagonists of the thyroid stimulating hormone receptor (TSHR) signaling pathway - wild type cell line counter screen (AID 1259384; calls by dose curve). The gist of the method:
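Wild-type Hek293 cells, 800/well, 18 h at 37C, then compound with Ro20-1724 for 30 min RT. cAMP by HTRF (cAMP-d2/anti-cAMP cryptate), 1 h RT, fluorescence read. 15 concentrations, triplicates.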

For assay [6], the target named is Thyrotropin receptor (Homo sapiens) (UniProt P16473). The assay is described as follows: qHTS assay to identify small molecule antagonists of the thyroid stimulating hormone receptor (TSHR) signaling pathway (AID 1259385; calls by dose curve; also: nearly all actives have a fitted effect of over 20% in size). An outline of the steps: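 TSHR-HEK293 cells (800/well) plated 18 h, then compounds with Ro20-1724 and TSH at 1.5 ng/mL final, 30 min at room temperature. cAMP quantified by HTRF (cAMP-d2/anti-cAMP-cryptate, 1 h); 15 concentrations in triplicate.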
Thyrotropin receptor (Homo sapiens), sequence (P16473 whole entry, looked up): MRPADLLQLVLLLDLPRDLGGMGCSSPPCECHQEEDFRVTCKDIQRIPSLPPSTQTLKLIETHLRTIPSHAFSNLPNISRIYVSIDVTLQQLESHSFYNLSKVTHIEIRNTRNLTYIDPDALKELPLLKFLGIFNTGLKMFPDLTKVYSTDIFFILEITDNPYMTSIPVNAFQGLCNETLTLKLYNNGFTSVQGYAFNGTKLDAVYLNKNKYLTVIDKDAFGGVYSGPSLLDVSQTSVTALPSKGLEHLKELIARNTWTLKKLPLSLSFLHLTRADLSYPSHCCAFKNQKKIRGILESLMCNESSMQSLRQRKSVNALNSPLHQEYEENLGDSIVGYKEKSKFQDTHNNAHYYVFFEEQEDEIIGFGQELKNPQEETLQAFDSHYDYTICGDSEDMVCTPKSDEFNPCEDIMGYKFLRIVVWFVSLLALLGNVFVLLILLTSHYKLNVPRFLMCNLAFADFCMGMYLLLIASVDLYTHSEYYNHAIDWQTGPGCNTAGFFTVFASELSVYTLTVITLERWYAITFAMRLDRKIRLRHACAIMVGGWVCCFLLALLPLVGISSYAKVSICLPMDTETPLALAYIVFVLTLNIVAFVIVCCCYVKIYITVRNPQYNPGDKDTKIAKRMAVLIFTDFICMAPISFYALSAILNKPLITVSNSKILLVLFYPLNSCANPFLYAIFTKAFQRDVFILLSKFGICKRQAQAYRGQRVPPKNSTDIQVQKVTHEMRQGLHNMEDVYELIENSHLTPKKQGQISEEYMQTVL

A short description of assay [7]: qHTS assay to identify small molecule agonists of the estrogen receptor alpha (ER-alpha) signaling pathway in the presence of an antagonist - cell viability counter screen (AID 1259386).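 Also: series mostly up to about 92 µM; cells exposed to compounds for 22 h at 37 °C before the viability read; nearly all actives have a fitted effect of over 30% in size.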 An outline of the steps: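 ICI-182,780 at 10.0nM final accompanies the compound titration (15 concentrations, 22hr, 37C) on VM7Luc4E2 cells. The CellTiter-Fluor fluorescence readout runs in the same wells as the luciferase assay.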

Assay [8] concerns the target Progesterone receptor (Homo sapiens) (UniProt P06401). Briefly: qHTS assay to identify small molecule agonists of the progesterone receptor (PR) signaling pathway (AID 1346784; calls by dose curve; also: nearly all actives have a fitted effect of over 30% in size). An outline of the steps: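 The screen uses PR-UAS-bla HEK 293T cells in charcoal-stripped serum (2%). Compounds are applied for 16 hr at 37C after a 6 hr pre-incubation, and reporter activity is detected with a FRET beta-lactamase substrate after 2 hr at room temperature.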

Assay [9] shares this target. The assay is described as follows: qHTS assay to identify small molecule antagonists of the progesterone receptor (PR) signaling pathway (AID 1346795; active = well fitted inhibition curve with a large enough effect in the signal ratio in the repeat runs, not every such curve was filed as active; the % refers to the signal ratio). The gist of the method: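 After 6 hr plating at 37C in 2% stripped-serum medium, PR-UAS-bla HEK293T cells got compounds, then 1 nM R5020. Sixteen hours later, LiveBLAzer substrate was applied for 2 hr at room temperature and fluorescence was recorded.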

Assay [10] can be described thus: qHTS assay to identify small molecule agonists of the progesterone receptor (PR) signaling pathway - cell viability counter screen (AID 1346799; calls by dose curve; also: nearly all actives have a fitted effect of over 45% in size). The gist of the method:
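Viability was scored by ATP luminescence (CellTiter-Glo, 30 min, room temperature) in the same wells used for the reporter readout, after 16 hr compound exposure of PR-UAS-bla HEK293T cells.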

Assay [11] in a line: qHTS assay to identify small molecule antagonists of the TGF-beta/Smad signaling pathway - cell viability counter screen (AID 1346824). Also: nearly all actives have a fitted effect of over 50% in size. The gist of the method: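 SBE-bla HEK 293T cells, incubated overnight, then compound plus 0.25 ng/mL TGF-beta1 (stock added) for 5 hr at 37 C. Viability was read in the same wells by CellTiter-Glo luminescence after 30 min at room temperature.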

Assay [12] is described as follows: qHTS assay to identify small molecule agonists of the TGF-beta/Smad signaling pathway - cell viability counter screen (AID 1346829). Also: top concentration of the series differs between compounds; nearly all actives have a fitted effect of over 45% in size. The gist of the method:
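After overnight seating at 37 C and 5% CO2, reporter cells got compounds for 5 hr and FRET substrate for 2 hr; cell viability then came from CellTiter-Glo luminescence.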

The nature of assay [13]: qHTS assay to identify small molecule agonists of the TGF-beta/Smad signaling pathway (AID 1346859; active = well fitted activation curve with a large enough effect in the signal ratio in the repeat runs, not every such curve was filed as active; the % refers to the signal ratio; also: series mostly up to about 77 µM). The gist of the method:
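Dual-wavelength fluorescence (460/530 nm emission) quantified beta-lactamase expression under the Smad binding element in HEK 293T cells following 5 hr compound treatment at 37 C.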

Assay [14] addresses Thyrotropin-releasing hormone receptor (Homo sapiens) (UniProt P34981). The assay is described as follows: qHTS assay to identify small molecule antagonists of the thyrotropin-releasing hormone receptor (TRHR) signaling pathway (AID 1346877; active = well fitted inhibition curve with a large enough effect in the repeat runs, not every such curve was filed as active; also: series mostly up to about 51 µM). An outline of the steps: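 Screening used HEK293 cells engineered with TRHR, with a brief 5 min room-temperature compound exposure preceding addition of TRH to 1 nM. The read-out was kinetic calcium-dye fluorescence, concentration-response from 15 doses in triplicate.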

The target is the same in assay [15]. Briefly: qHTS assay to identify small molecule agonists of the thyrotropin-releasing hormone receptor (TRHR) signaling pathway (AID 1346891; calls by dose curve;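 also: HEK293 cells expressing TRHR with calcium dye readout; series mostly up to about 58 µM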). The gist of the method:
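Kinetic fluorescence (3 min, 1 s intervals) reported intracellular calcium after compound transfer onto TRHR-Hek293 cells pre-loaded with dye for 2 h at 37 °C.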

Assay [16] has as its target Estrogen receptor beta (Homo sapiens) (UniProt Q92731). Briefly: qHTS assay to identify small molecule antagonists of the estrogen receptor beta (ER-beta) signaling pathway (AID 1259378; active = well fitted inhibition curve with a large enough effect in the signal ratio in the repeat runs, not every such curve was filed as active; the % refers to the signal ratio). An outline of the steps: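 ER-beta-UAS-bla HEK293T cells in 2% charcoal-stripped FBS medium treated with compound plus 1nM final 17-beta-estradiol for 16 hr at 37C. Beta-lactamase reporter read by FRET substrate fluorescence after 2 hours at room temperature.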

For assay [17], the target named is Androgen receptor (Homo sapiens) (UniProt P10275). Briefly: qHTS assay to identify small molecule agonists of the androgen receptor (AR) signaling pathway in the presence of an antagonist (AID 1259381; calls by dose curve; also: nearly all actives have a fitted effect of over 15% in size). The gist of the method: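 Using human MDA-kb2 cells with an MMTV promoter–luciferase construct (AR and GR response elements), agonist activity is scored under 3.0uM nilutamide (final) co-treatment; 16hr incubation, 37C, luminescence readout via ONE-Glo.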
Androgen receptor (Homo sapiens), sequence (P10275 whole entry, looked up): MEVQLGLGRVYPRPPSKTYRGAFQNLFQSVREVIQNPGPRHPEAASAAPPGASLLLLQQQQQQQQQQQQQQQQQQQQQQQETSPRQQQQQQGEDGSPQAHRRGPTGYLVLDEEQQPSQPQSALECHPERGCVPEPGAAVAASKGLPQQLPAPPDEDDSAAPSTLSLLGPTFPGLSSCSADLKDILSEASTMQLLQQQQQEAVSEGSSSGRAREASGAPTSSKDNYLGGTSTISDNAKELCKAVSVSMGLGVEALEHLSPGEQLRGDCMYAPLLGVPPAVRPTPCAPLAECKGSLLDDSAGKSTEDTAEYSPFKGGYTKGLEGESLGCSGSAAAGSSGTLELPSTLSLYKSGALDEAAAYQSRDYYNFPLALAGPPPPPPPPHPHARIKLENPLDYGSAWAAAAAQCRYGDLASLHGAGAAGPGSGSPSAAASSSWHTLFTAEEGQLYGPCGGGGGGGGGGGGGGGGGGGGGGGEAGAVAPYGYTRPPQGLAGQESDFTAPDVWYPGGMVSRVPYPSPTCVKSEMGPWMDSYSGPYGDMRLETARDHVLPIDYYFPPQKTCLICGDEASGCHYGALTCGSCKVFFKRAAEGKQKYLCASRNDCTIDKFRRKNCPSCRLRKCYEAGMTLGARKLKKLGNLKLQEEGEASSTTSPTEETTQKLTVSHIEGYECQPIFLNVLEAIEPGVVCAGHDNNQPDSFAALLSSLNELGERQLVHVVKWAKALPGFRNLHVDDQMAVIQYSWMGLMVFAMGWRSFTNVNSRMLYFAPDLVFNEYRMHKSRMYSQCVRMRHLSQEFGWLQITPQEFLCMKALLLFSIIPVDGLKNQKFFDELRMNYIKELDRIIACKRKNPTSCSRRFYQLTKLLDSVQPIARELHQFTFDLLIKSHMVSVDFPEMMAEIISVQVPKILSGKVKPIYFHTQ

Assay [18] concerns the target Estrogen receptor beta (Homo sapiens) (UniProt Q92731). Briefly: qHTS assay to identify small molecule agonists of the estrogen receptor beta (ER-beta) signaling pathway (AID 1259377; active = well fitted activation curve with a large enough effect in the signal ratio in the repeat runs, not every such curve was filed as active; the % refers to the signal ratio). An outline of the steps: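 Measured by fluorescence intensity from a B/G FRET beta-lactamase substrate (2 h, room temperature) in ER-beta-UAS-bla HEK293T cells treated with DMSO-dissolved compounds for 16 hr at 37C and 5% CO2.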

Assay [19] can be described thus: qHTS assay to identify small molecule antagonists of the progesterone receptor (PR) signaling pathway - cell viability counter screen (AID 1346798). Also: series mostly up to about 92 µM; nearly all actives have a fitted effect of over 50% in size. The gist of the method: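 Viability was determined by ATP-based luminescence (CellTiter-Glo) in PR-UAS-bla HEK293T cells cultured in 2% charcoal-stripped serum and incubated 16 hr with compounds under R5020 stimulation.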

Each structure is given as a SMILES string. Unmarked numbers belong to inactive results. Inconclusive results are not listed. The source made the active and inactive calls. Unless noted, calls follow the shape of the dose curve; as a rule, active = well fitted curve in the direction sought with a large enough effect in the repeat runs; inconclusive = weak or mixed curves; inactive = no such curve, though single readings can be large; an effect the other way counts as inactive or inconclusive.

Progesterone receptor (Homo sapiens), sequence (P06401 whole entry, looked up): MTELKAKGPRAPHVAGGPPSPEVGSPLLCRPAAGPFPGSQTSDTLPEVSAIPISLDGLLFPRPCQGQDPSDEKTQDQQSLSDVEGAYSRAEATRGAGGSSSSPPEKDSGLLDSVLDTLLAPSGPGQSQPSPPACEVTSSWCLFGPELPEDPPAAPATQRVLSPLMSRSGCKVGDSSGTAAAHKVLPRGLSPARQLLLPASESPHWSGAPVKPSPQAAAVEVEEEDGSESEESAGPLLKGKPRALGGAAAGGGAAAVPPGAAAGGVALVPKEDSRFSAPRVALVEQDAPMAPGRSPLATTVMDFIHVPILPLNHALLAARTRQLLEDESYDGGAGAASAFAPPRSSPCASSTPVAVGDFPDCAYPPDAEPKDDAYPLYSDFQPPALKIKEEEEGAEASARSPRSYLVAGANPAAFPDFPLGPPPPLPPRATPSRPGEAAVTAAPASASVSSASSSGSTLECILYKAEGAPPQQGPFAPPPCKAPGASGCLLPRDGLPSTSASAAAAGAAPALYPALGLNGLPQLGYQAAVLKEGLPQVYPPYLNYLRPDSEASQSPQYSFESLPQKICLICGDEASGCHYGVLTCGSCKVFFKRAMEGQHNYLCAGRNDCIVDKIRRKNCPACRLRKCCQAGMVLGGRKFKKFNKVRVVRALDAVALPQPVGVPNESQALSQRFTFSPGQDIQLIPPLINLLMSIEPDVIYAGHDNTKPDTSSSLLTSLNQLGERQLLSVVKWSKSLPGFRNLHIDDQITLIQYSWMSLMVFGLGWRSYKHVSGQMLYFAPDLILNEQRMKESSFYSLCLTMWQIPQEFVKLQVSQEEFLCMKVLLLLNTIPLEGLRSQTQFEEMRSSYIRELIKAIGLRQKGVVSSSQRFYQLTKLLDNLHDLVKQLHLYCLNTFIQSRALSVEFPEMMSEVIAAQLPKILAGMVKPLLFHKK
Estrogen receptor beta (Homo sapiens), sequence (Q92731 whole entry, looked up): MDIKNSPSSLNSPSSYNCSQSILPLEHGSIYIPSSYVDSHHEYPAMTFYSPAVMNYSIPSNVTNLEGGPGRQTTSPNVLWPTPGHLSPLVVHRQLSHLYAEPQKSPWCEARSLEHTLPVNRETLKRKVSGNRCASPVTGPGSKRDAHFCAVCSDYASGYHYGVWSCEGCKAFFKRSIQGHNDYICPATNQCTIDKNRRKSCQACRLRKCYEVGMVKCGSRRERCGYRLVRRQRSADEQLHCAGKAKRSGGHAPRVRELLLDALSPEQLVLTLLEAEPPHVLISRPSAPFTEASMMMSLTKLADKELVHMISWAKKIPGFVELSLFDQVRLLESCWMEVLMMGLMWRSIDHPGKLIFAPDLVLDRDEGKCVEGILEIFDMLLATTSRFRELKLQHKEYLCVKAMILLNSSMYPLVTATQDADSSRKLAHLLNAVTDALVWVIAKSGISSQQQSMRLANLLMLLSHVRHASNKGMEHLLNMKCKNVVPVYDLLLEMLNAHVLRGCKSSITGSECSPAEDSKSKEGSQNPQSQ
Thyrotropin-releasing hormone receptor (Homo sapiens), sequence (P34981 whole entry, looked up): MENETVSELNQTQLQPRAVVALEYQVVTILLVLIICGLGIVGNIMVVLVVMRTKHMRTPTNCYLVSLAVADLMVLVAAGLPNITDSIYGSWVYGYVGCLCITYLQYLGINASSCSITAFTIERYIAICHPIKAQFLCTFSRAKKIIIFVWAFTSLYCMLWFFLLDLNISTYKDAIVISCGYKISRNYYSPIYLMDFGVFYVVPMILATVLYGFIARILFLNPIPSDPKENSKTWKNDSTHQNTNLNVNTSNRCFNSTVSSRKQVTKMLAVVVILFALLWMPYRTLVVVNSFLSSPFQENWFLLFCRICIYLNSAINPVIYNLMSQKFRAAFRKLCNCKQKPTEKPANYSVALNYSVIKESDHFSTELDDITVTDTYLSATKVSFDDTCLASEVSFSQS
Estrogen receptor (Homo sapiens), sequence (P03372 whole entry, looked up): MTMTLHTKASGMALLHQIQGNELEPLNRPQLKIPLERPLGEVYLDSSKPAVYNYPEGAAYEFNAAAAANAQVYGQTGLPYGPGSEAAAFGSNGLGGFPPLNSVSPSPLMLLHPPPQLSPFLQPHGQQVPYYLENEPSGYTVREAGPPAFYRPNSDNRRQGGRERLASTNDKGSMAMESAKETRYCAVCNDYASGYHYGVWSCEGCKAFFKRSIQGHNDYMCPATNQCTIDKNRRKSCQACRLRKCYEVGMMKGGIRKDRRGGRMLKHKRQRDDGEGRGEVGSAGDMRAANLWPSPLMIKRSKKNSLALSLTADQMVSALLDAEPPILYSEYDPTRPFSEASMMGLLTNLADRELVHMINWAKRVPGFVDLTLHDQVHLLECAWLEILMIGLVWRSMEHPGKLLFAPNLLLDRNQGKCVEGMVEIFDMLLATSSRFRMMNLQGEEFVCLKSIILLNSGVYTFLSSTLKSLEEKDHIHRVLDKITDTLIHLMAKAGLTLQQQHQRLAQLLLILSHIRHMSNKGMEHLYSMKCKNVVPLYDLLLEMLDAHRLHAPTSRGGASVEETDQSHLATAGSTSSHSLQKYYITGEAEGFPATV

In the case of `C[N+](C)(C)CCOC(=O)CCC(=O)OCC[N+](C)(C)C`, the Potency result in assay [1], in assay [2], in assay [3], in assay [4], in assay [5] and in [6] was “inactive” in each case. In addition, the Potency entry in assay [7], in assay [8], in [9], in [10], in [11] and in assay [13] was “inactive” in each case. In addition, the Potency result in assay [15] was “inactive”. For the same compound, the result in [12] and in assay [14] was inactive.

Turning to `CCCCCCCCCCCCCCCCOS(=O)(=O)O`, the Potency entry in assay [16], in assay [1], in assay [17], in [4], in assay [5] and in assay [7] was “inactive” in each case. Further, the Potency entry in assay [11] and in assay [13] was “inactive” in each case. For the same compound, in [2], the Potency was 33.5 µM (active). Also, in assay [12], the compound was called inactive.

Take `Nc1ccc([N+](=O)[O-])c(C(F)(F)F)c1`: the Potency result in assay [18], in assay [1], in assay [2], in assay [4], in [6] and in [19] was “inactive” in each case. The Potency entry in [11], in assay [13] and in assay [15] was “inactive” each time. The call in [12] and in [14] was inactive.

With `CC(=O)NO`, the Potency entry in assay [18], in assay [1], in assay [2], in [6], in assay [7] and in [11] was “inactive” each time. Further, the Potency entry in [13] and in assay [15] was “inactive” each time. The compound was classed as inactive in assay [12] and in assay [14].

Regarding `NC(=O)C(c1ccccc1)(c1ccccc1)[C@@H]1CCN(CCc2ccc3c(c2)CCO3)C1`, the Potency entry in [1], in assay [2], in assay [3], in [4], in [5] and in assay [6] was “inactive” in each case. Further, the Potency result in assay [7], in assay [8] and in assay [10] was “inactive” in each case. Further, the compound was called inactive in assay [12] and in [14].

Consider `CCCCc1nc2cccnc2n1Cc1ccc(-c2ccccc2-c2nnn[nH]2)cc1`, for which the Potency result in [18], in assay [1], in [4], in assay [5], in assay [6] and in assay [8] was “inactive” each time. In addition, the Potency entry in [19], in assay [10], in [11] and in assay [15] was “inactive” throughout. Also, the result in [12] and in assay [14] was inactive.

Regarding `CCOCC(O)COc1ccc(NC(=O)CC[S+](C)C)cc1` (stereo unspecified), the Potency result in assay [1], in assay [2], in assay [3], in assay [4], in assay [5] and in assay [6] was “inactive” each time. The Potency result in assay [7], in [8], in assay [9], in assay [19], in [10] and in [11] was “inactive” in each case. For the same compound, the Potency entry in [13] and in [15] was “inactive” in each case. The outcome in assay [12] and in assay [14] was inactive.

As to `COc1ccc(C(=O)Nc2nc3ccccc3c(NCc3ccccc3)c2C#N)cc1`, the Potency result in [16], in assay [1], in [3], in [4], in assay [8] and in assay [9] was “inactive” in each case. In addition, the Potency result in [19], in [10] and in assay [11] was “inactive” throughout. The Potency in assay [2] was 27.3 µM (active). For the same compound, the call in assay [12] was inactive.

Regarding `CC1(c2ccccc2)OC(C(=O)O)=CC1=O` (stereo unspecified), the Potency result in assay [16], in assay [1], in assay [2], in assay [3], in assay [5] and in [6] was “inactive” in each case. Moreover, the Potency result in assay [7], in [8], in assay [9], in assay [19], in assay [10] and in [13] was “inactive” throughout. Moreover, the Potency result in assay [15] is “inactive”. Further, the compound was called inactive in assay [12] and in assay [14].

The record behind these values is PubChem BioAssay (Tox21).
